Experimental findings from PubChem BioAssay are described below.

Activity calls are given as the source filed them.

For experiment [1], the system named is Plasmodium falciparum Sir2 (PF13_0152, Sir2A). As to the kind of experiment: Plasmodium falciparum Sir2A binding compounds – biochemical, small-molecule microarray, 635 nm fluorescence, primary screen (AID 1098).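 Also: score merges spot fluorescence intensity with its signal-to-noise ratio.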 To be noted: fluorescence 635 nm, higher = more signal.
Experiment [2] is described as follows: probe aDKK1 binding to arrayed compounds – biochemical, biotinylated probe, 635/667 nm fluorescence, primary screen (AID 1099).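 Also: score merges 667nm spot fluorescence with signal to noise across triplicate slides.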 The settings on record: small-molecule microarray, higher = more signal.
Experiment [3] is described as follows: probe aCHRDL2 binding to arrayed compounds – biochemical, biotinylated probe, 635/667 nm fluorescence, primary screen (AID 1100). The settings on record: small-molecule microarray, higher = more signal.
Experiment [4] is described as follows: change in splice reporter luminescence, either direction, cell-based, HEK293, spliceosome inhibition project, primary screen (AID 1101).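 Also: HEK293 cells carrying a splicing-competent luciferase reporter gene; test concentration not given here.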 To be noted: HEK293 splicing luciferase reporter, 24 h, higher = more signal, called active from +8 up or from −8 down.
In experiment [5] the target is Fibroblast growth factor 10 (Homo sapiens) (UniProt O15520). As to the kind of experiment: compounds binding fibroblast growth factor 10 – biochemical, small-molecule microarray, 635 nm fluorescence, primary screen (AID 1102). To be noted: FGF10 binding, fluorescence 635 nm, higher = more signal.
The subject of experiment [6] is glycogen synthase kinase-3 (GSK3A per assay name; protocol says GSK3B). In words: compounds binding glycogen synthase kinase-3 – biochemical, small-molecule microarray, 635 nm fluorescence, GSK3A, primary screen (AID 1103). Also: the record names both GSK3A and GSK3B. The settings on record: fluorescence 635 nm, higher = more signal.
Experiment [7] addresses Epidermal growth factor receptor (Homo sapiens) (UniProt P00533). In words: compounds binding epidermal growth factor receptor – biochemical, small-molecule microarray, 635 nm fluorescence, primary screen (AID 1104).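 Also: score merges 667 nm emission intensity with spot signal to noise over triplicate slides.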 The settings on record: EGFR binding, higher = more signal.
The target in experiment [8] is Follistatin-related protein 3 (Homo sapiens) (UniProt O95633). As to the kind of experiment: compounds binding follistatin-related protein 3 – biochemical, small-molecule microarray, 635 nm fluorescence, primary screen (AID 1105).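 Also: score merges emission near 667 nm and signal to noise per printed spot across three slides.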 The settings on record: FSTL3 binding, higher = more signal.
For experiment [9], the target named is Dickkopf-related protein 1 (Homo sapiens) (UniProt O94907). As to the kind of experiment: small molecules binding DKK1 protein – biochemical, small-molecule microarray, 635 nm fluorescence scan, primary screen (AID 1106).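 Also: score merges emission near 667 nm with signal to noise over three replicate slides.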 The settings on record: higher = more signal.
Experiment [10] deals with Inhibin beta A chain (activin A). As to the kind of experiment: small molecules binding activin A – biochemical, small-molecule microarray, 635 nm fluorescence scan, primary screen (AID 1107).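 Also: mouse activin A protein probed at 4.33 µg/mL on printed slides; score merges bound-protein fluorescence near 667 nm with spot signal-to-noise.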 The settings on record: INHBA, higher = more signal.
The subject of experiment [11] is Human papillomavirus type 1a protein E7 (residues 44-93). As to the kind of experiment: small molecules binding HPV E7 44-93 – biochemical, small-molecule microarray, residues 44-93, 635 nm fluorescence, primary screen (AID 1108).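 Also: E7 fragment applied at 1 µg/mL in TBST for 1 h at 4 C; score combines spot fluorescence with its signal to noise ratio.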 The settings on record: fluorescence 635 nm, higher = more signal.
The nature of experiment [12]: hepatitis C replication reporter changes, two-sided – Huh7 cells, luciferase reporter, HCV replication inhibitor project, primary screen (AID 1109).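 Also: huh7 hepatoma cells harbouring a luciferase neomycin HCV replicon reporter; luciferase luminescence as measure of HCV replicon replication; test concentration not given here.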 To be noted: Huh7 HCV replicon luciferase reporter, 48 h; higher = more signal.
Experiment [13] has as its target Left-right determination factor 2 (Homo sapiens) (UniProt O00292). In words: small molecules binding LEFTY2 protein – biochemical, small-molecule microarray, 635 nm fluorescence scan, primary screen (AID 1110). The settings on record: higher = more signal.
For experiment [14], the target named is Calmodulin-1 (Homo sapiens) (UniProt P0DP23). As to the kind of experiment: small molecules binding calmodulin-1 with EGTA – biochemical, small-molecule microarray, Cy5-labelled CALM1, profiling panel (AID 1111).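 Also: labelled calmodulin applied in Tris saline Tween buffer holding calcium plus EGTA and DTT.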 To be noted: Cy5-CALM1 binding fluorescence, higher = more signal.
Experiment [15] shares this target. In words: small molecules binding Ca-loaded calmodulin-1 – biochemical, small-molecule microarray, Cy5-labelled CALM1, plus calcium, artefact control for SMM control-protein annotation, profiling panel (AID 1112).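 Also: score merges spot fluorescence with signal to noise from triplicate slides.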 To be noted: Cy5-CALM1 binding fluorescence, higher = more signal.
Experiment [16] in a line: probe aWnt5a binding to arrayed compounds – biochemical, biotinylated probe, 635/667 nm fluorescence, primary screen (AID 1113).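 Also: score merges 667 nm fluorescence intensity with signal-to-noise per printed feature.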 To be noted: small-molecule microarray, higher = more signal.
Experiment [17] in a line: probe aShh binding to arrayed compounds – biochemical, biotinylated probe, 635/667 nm fluorescence, primary screen (AID 1114).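 Also: probe is biotin-labelled aShh protein from a stem cell growth factor screen; measures binding of labelled protein to compounds printed on the slide; score merges feature fluorescence at 667 nm with signal-to-noise.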 To be noted: small-molecule microarray, higher = more signal.
Experiment [18] in a line: probe aNog binding to arrayed compounds – biochemical, biotinylated probe, 635/667 nm fluorescence, primary screen (AID 1115).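 Also: probe is biotinylated aNog protein used at 0.15 µg/mL for 1 h at 4 C; z-score combines 667 nm fluorescence of each spot with its signal to noise.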 The settings on record: small-molecule microarray, higher = more signal.
Experiment [19] addresses Torsin-1A-interacting protein 1 (Homo sapiens) (UniProt Q5JTV8). As to the kind of experiment: compound microarray binding of lysate hLAP1 – cell lysate, small-molecule microarray, COS7 lysate, 635/667 nm fluorescence, primary screen (AID 1116). The settings on record: 635 nm fluorescence, higher = more signal.
The target of experiment [20] is Alpha-bungarotoxin (Bungarus multicinctus) (UniProt P60615). As to the kind of experiment: compounds binding labelled alpha-BTX control protein – biochemical, small-molecule microarray, Alexa647 label, 635/667 nm fluorescence, artefact control for SMM control protein annotation, profiling panel (AID 1117). To be noted: alpha-BTX-A647 binding fluorescence, higher = more signal.
Sequence of Alpha-bungarotoxin (Bungarus multicinctus) (P60615 whole entry, looked up): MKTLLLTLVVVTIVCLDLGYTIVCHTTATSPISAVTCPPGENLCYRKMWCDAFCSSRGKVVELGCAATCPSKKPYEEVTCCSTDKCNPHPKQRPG

Sequence of Fibroblast growth factor 10 (Homo sapiens) (O15520 whole entry, looked up): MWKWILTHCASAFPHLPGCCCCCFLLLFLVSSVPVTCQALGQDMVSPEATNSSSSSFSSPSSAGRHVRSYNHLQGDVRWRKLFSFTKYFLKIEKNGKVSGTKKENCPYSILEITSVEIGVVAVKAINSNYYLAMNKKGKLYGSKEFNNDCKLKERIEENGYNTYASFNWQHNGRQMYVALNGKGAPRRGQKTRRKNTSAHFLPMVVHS
Sequence of Torsin-1A-interacting protein 1 (Homo sapiens) (Q5JTV8 whole entry, looked up): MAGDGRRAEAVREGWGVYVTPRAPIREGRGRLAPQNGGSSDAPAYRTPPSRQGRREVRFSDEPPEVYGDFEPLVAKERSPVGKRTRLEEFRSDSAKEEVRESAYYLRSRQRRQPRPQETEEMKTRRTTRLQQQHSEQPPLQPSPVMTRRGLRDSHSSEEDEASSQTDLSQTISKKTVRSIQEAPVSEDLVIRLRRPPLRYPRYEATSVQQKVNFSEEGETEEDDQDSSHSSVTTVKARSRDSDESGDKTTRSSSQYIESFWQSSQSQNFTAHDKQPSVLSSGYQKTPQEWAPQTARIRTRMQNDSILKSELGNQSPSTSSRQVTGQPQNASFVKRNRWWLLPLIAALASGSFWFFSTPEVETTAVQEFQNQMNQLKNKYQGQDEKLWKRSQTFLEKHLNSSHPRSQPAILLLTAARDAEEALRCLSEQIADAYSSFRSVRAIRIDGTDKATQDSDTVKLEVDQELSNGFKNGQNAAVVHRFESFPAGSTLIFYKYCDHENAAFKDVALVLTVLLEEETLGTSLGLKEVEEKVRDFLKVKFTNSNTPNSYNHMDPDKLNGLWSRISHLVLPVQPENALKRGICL
Sequence of Dickkopf-related protein 1 (Homo sapiens) (O94907 whole entry, looked up): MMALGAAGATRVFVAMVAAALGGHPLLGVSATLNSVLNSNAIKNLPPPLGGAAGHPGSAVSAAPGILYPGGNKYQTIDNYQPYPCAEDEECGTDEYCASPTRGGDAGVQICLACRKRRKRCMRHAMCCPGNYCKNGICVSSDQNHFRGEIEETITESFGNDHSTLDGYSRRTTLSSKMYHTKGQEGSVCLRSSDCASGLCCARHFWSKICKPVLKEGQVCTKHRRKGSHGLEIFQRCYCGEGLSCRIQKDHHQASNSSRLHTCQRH
Sequence of Epidermal growth factor receptor (Homo sapiens) (P00533 whole entry, looked up): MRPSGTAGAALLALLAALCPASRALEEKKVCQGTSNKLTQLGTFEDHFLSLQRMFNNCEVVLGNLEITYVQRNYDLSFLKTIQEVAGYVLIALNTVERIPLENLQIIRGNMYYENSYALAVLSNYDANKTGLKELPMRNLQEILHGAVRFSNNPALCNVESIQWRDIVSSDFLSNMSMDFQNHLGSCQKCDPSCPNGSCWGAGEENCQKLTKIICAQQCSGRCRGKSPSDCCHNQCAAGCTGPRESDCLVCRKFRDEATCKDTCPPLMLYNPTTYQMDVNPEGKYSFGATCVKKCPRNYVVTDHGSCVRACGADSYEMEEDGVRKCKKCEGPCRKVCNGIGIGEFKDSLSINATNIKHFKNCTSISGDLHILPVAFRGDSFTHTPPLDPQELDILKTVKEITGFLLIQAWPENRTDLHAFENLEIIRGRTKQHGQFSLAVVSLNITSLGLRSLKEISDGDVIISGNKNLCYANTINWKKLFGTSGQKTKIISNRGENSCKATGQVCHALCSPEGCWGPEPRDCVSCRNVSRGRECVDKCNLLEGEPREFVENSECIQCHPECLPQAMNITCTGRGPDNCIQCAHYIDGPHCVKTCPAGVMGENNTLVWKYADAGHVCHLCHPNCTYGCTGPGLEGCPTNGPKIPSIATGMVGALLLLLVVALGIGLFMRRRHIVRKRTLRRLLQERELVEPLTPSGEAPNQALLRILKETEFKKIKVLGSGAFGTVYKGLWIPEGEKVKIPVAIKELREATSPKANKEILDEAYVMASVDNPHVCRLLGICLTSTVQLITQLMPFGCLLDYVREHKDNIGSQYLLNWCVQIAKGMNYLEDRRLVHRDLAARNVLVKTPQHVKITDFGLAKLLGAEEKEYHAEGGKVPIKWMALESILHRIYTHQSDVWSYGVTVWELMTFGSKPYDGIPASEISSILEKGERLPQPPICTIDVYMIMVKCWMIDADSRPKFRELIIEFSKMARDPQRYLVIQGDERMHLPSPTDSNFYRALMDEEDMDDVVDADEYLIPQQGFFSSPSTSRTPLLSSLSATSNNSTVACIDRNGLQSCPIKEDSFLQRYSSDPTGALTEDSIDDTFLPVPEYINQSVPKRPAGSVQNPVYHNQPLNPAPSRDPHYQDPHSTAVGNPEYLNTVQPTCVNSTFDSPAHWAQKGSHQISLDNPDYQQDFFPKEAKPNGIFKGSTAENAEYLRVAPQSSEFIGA
Sequence of Follistatin-related protein 3 (Homo sapiens) (O95633 whole entry, looked up): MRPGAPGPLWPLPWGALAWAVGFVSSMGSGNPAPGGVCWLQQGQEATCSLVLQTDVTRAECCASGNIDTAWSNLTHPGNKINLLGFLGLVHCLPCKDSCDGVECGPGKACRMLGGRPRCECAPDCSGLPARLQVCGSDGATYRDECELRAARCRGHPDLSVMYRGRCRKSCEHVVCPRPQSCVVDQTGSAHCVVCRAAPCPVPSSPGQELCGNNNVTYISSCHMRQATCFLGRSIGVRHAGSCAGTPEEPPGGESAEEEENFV
Sequence of Left-right determination factor 2 (Homo sapiens) (O00292 whole entry, looked up): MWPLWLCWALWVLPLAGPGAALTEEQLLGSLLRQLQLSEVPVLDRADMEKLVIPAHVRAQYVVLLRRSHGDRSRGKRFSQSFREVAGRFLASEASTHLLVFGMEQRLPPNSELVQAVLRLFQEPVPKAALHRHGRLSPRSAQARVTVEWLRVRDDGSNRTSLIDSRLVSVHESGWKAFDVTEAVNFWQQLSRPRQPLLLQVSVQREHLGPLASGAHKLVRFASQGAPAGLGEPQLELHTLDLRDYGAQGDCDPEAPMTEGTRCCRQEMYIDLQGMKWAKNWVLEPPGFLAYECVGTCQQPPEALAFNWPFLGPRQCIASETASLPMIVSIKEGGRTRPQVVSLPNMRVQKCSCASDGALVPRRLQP

Regarding `[N-]=[N+]=NCc1ccccc1[C@@H]1OC(c2ccc(OCCCO)cc2)=N[C@]1(Cc1ccccc1N=[N+]=[N-])C(=O)NCC(O)CO` (stereo not given in full), the composite z-score in experiment [1] came out at 1.29; in [2], 1.28; in experiment [3], 0.98; in experiment [5], 0.846; in experiment [6], 0.898; in experiment [7], 0.0004. The composite z-score in [8] was 0.418; in experiment [9], 0.0477; in [10], 1.22; in experiment [11] it was 1.18; in experiment [13], -0.262; in [14] it was 2.58. The composite z-score in experiment [15] amounted to 1.23; in [16], 0.61; in [17], 0.0048; in experiment [18] it was 2.34; in [19], 2.74; in [20], 0.895. Further, the z-score in experiment [4] was 1.25 (inactive); in experiment [12], -1.41.
Turning to `COc1ccc(C(=O)Nc2cccc(CN3C(=O)[C@]4(O[C@H](CC(=O)N5Cc6ccccc6C[C@H]5CO)[C@@H]([Si](C)(C)c5ccc(OC)cc5)[C@@H]4C)c4ccccc43)c2)cc1`, the composite z-score in experiment [1] is 0.895; in [2], -0.245; in experiment [3], -0.362; in experiment [5] it was 0.946; in experiment [6], 0.955; in experiment [7] it was 1.24. The composite z-score in [8] amounted to 1.42; in experiment [9], 1.34; in experiment [10] it was 1.21; in experiment [11], 1.23; in [13], 1.05; in experiment [14], 0.219. The composite z-score in experiment [15] is -0.763; in experiment [16], 0.0194; in [17], 0.0639; in [18], 0.0811; in experiment [19] it was 0.711; in experiment [20], 1.12. For the same compound, the z-score in [4] was -0.865 (inactive); in [12], -3.44.
`COC(=O)[C@@]1(Cc2ccc(OC)cc2)[C@H]2c3cc(C(=O)N4CCCC4)n(Cc4ccc(Cl)c(C(F)(F)F)c4)c3C[C@H]2CN1C(=O)c1ccccc1`: the composite z-score in experiment [1] is 1.38; in experiment [2] it was 1.62; in [3], 1.23; in experiment [5], 0.927; in experiment [6], 1.27; in experiment [7], -0.02. The composite z-score in experiment [8] is 1.36; in [9] it was -0.428; in experiment [10], 0.822; in [11] it was 1.47; in [13], 0.0524; in experiment [14], 2.74. Moreover, the composite z-score in experiment [15] was found to be 1.35; in experiment [16], 0.207; in [17] it was 0.165; in experiment [18], 2.07; in experiment [19] it was 1.98; in experiment [20] it was 1.62. Besides, the z-score was -0.75 (inactive) in experiment [4] and -2 in experiment [12].
As to `COc1ccc([Si](C)(C)[C@H]2[C@H](CCO)O[C@@]3(C(=O)N(Cc4ccc(NC(=O)[C@H](C)O)cc4)c4ccccc43)[C@@H]2C)cc1`, the composite z-score in experiment [1] is 0.931; in experiment [2] it was 0.162; in experiment [3], 0.193; in experiment [5], 1.14; in experiment [6] it was 1.07; in [7], 0.161. For the same compound, the composite z-score is 0.0961 in experiment [8]; 0.156 in [9]; 0.531 in experiment [10]; 1.42 in [11]; 0.378 in [13]; 1.19 in experiment [14]. The composite z-score is 0.0314 in experiment [15]; -0.105 in [16]; 0.318 in experiment [17]; 0.686 in experiment [18]; 0.989 in experiment [19]; 1.24 in experiment [20]. The values for the z-score in [4] and in [12] were -2.32 (inactive) and -5.22, respectively.
For `CC(C)=CCCC(C)=CC(O)C1C=CC2C(=O)NC(=O)C2N1Nc1ccccn1` (stereo not given), the composite z-score in experiment [1] is 1.52; in experiment [2] it was 0.0536; in [3], -0.319; in experiment [5], 1.46; in [6], 1.29; in experiment [7] it was 1.68. For the same compound, the composite z-score is 1.55 in experiment [8]; 1.76 in [9]; 1.6 in experiment [10]; 1.13 in [11]; 1.45 in experiment [13]; -0.188 in experiment [14]. Further, the composite z-score is -1.15 in [15]; 0.176 in experiment [16]; -0.153 in experiment [17]; -0.0116 in experiment [18]; 1 in experiment [19]; 1.2 in experiment [20]. For the same compound, the results for the z-score in experiment [4] and in experiment [12] were -0.121 (inactive) and -0.156, respectively.
